Only a selection was taken, and hits are over-represented in it overall.
Tb PYK inh: T. brucei pyruvate kinase inhibition; Q57TT1; TbPYK enzyme, Kinase-Glo Plus ATP luminescence, 45 min; Potency, µM (titrated, usually from 76.8 µM), most hits filed as inhibitors; hit rate 0.12% among 410,000; also: nearly all actives have a fitted effect of over 50% in size
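TbPYK + substrate in 50 mM TEA pH 7.2, 100 mM KCl, 10 mM MgCl2, 0.05% BSA, 0.01% Tween-20; cpd pinned; ADP 130 uM final; 45 min RT; Kinase-Glo Plus 10 min; luminescence endpoint.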
Shiga toxin inh: inhibitors of Shiga toxin in Vero cells | hit rate 9.2% among 290,000 | inhibition, % at 38.7 µM | Vero cells, Shiga toxin protein synthesis inhibition reporter; in the data active = inhibition mostly above about 28%, no sharp cut-off; inactive = mostly below about 43%
LmPK inh: blocks Leishmania mexicana pyruvate kinase activity | Q27686 | purified LmPK, Kinase-Glo ATP luminescence, 1 h | Potency, µM (titrated, usually from 57.5 µM), hits mostly inhibitors | hit rate 0.37% among 290,000
Target sequence (Q27686 whole entry, looked up): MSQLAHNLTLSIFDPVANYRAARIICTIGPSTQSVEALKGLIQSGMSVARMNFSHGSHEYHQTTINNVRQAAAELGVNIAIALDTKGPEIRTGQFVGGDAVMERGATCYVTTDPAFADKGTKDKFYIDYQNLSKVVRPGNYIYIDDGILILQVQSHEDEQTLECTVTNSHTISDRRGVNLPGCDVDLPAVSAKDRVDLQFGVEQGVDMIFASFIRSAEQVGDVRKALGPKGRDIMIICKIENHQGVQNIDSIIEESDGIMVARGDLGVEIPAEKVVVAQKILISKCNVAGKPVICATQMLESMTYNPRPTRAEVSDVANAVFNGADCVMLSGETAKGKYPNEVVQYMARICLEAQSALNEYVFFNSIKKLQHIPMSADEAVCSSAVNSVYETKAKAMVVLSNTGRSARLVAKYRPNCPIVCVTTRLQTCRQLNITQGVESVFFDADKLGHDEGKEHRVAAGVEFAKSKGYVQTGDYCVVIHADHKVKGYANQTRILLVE
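In 50 mM imidazole pH 7.2 with 7 mM MgCl2, LmPK (0.1 nM) turned over PEP (0.5 mM) and ADP (0.1 mM) for 1 h at room temperature. Luciferase read-out of ATP.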
Sm TGR block: S. mansoni TGR enzyme inhibition | Q962Y6 | purified TGR, DTNB reduction, TNB absorbance 405 nm | Potency, µM (highest dose often 114 µM), actives largely listed as inhibitors | hit rate 3% among 360,000 | AID 485364; also: nearly all actives have a fitted effect of over 60% in size
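First, TGR (20 nM dispensed) and NADPH were mixed with compound. Second, a 15 min room-temperature incubation followed. Third, further NADPH and then DTNB were added to start the reaction. Finally, TNB absorbance was monitored kinetically.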
Giardia FBPA inh: inhibitors of Giardia lamblia fructose-1,6-bisphosphate aldolase; A8B2U2; Potency, µM (doses to about 59.6 µM), most hits filed as inhibitors; hit rate 0.71% among 290,000; purified Giardia FBPA; also: nearly all actives have a fitted effect of over 55% in size
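Giardia FBPA (40 nM reagent) was preincubated 10 min at RT with compound (up to 57.5 uM final), then substrate plus GAPDH/TPI/NAD/arsenate coupling system with diaphorase/resazurin was added; resorufin fluorescence (525/598 nm) was read after 20 min.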
Cycloheximide cs: counter-screen for Shiga toxin inhibitors: cycloheximide protein synthesis inhibition | cell reporter, cycloheximide protein synthesis inhibition counterscreen | max response, % | hit rate 12% among 300,000; in the data active = max response mostly above about 13%, no sharp cut-off; inactive = mostly below about 14%; also: read at 38.3 µM for the half of the compounds with a filed dose
Of the large screens only hits and unclear results are named; the others gave an inactive call. Unless noted, calls follow the shape of the dose curve; as a rule, active = well fitted curve in the direction sought with a large enough effect; inconclusive = small, poorly fitted or top-dose-only effect, or another doubt; inactive = no such curve, though single readings can be large; an effect the other way counts as inactive or inconclusive.

CCOC(=O)C(C)Sc1ncc(-c2ccc(Cl)cc2)cn1 (configuration not stated)	Cycloheximide cs 13
Nc1nccc(/C=C/c2c(F)cccc2Cl)n1	Shiga toxin inh 68, Cycloheximide cs 28 (no result: Sm TGR block)
COc1cccc(/C=N/N2C(=O)CSC2=S)c1O	Tb PYK inh inconclusive, Shiga toxin inh 44.9, Sm TGR block 5.62µM, Cycloheximide cs 32.0
Cc1cccc(-n2ncc3c(NC(C)C)ncnc32)c1	Shiga toxin inh 79, Cycloheximide cs 53
CCN1C(=O)NC(=O)/C(=C\c2cn(CC(=O)O)c3ccccc23)C1=O	Sm TGR block inconclusive (no result: Tb PYK inh)
C/C(=N\Nc1ccc([N+](=O)[O-])cc1)c1cccc(N)c1	Shiga toxin inh 123, Giardia FBPA inh inconclusive, Cycloheximide cs 39
CCCN(N=Nc1cccc([N+](=O)[O-])c1)c1cccc([N+](=O)[O-])c1	Sm TGR block 50µM
COC(=O)c1ccc(CNC(=O)c2cc3ccccc3oc2=O)cc1	none
COc1ccc(C(=O)Nc2ccc3c(c2)C(=O)N(C)C3=O)cc1OC	Shiga toxin inh 32.3, Cycloheximide cs 17.4
COc1ccc(C(=O)COC(=O)c2cccc(NC(=O)c3ccc(OC)c(OC)c3)c2)cc1	none (no result: Shiga toxin inh, LmPK inh, Giardia FBPA inh, Cycloheximide cs)
COc1cccc(CNC(=O)C(=O)NCC(c2cccs2)S(=O)(=O)c2cccs2)c1 (configuration not stated)	Sm TGR block 25.1µM (no result: Shiga toxin inh, LmPK inh, Giardia FBPA inh, Cycloheximide cs)
COc1cccc(-c2nnc3n2N=C(c2c(OC)cccc2OC)CS3)c1OC	none (no result: Tb PYK inh, LmPK inh, Sm TGR block)
COc1ccc(-n2cnc3cc([N+](=O)[O-])ccc32)cc1	none (no result: Sm TGR block)
Clc1ccc(-c2nnc3sc(-c4ccc(Br)o4)nn23)cc1	none
c1ccc(Cn2nnnc2C(c2ccncc2)N2CCOCC2)cc1 (configuration not stated)	none
CC(=O)Nc1ccc(-c2cc(N)n(-c3ccccc3)n2)cc1	Shiga toxin inh 69, LmPK inh 16µM, Cycloheximide cs 64
COc1ccccc1N1CCN(C(=O)c2ccc3nc(-c4ccco4)c(-c4ccco4)nc3c2)CC1	Tb PYK inh inconclusive, Sm TGR block 14µM
Cc1csc(NC(=O)CSc2ncc(-c3ccccc3)[nH]2)n1	Cycloheximide cs 30
O=C(Nc1ccc2c(c1)ncn2-c1ccccc1)c1ccco1	Tb PYK inh inconclusive, Shiga toxin inh 45, Cycloheximide cs 38
Cc1ccnc(SCc2cn3c(C)cccc3n2)n1	Cycloheximide cs 26
CN(C1CCCCC1)S(=O)(=O)c1cc2c(cc1Cl)NC(=O)CO2	none (no result: Giardia FBPA inh)
COc1ccccc1-c1cc(C(=O)N/N=C/c2ccc(C)s2)c2ccccc2n1	none
Cc1nnc2c(N3CCN(c4ccccc4F)CC3)nc3ccc(C(=O)c4ccccc4)cc3n12	none (no result: Shiga toxin inh, LmPK inh, Giardia FBPA inh, Cycloheximide cs)
Cc1cc(C(=O)N/N=C/c2ccc3c(c2)OCO3)c(C)o1	Shiga toxin inh 55, LmPK inh 14µM, Cycloheximide cs 42
COc1ccccc1N1CCN(C(=O)CCc2c(C)nn(-c3ccc(N4CCCC4)nn3)c2C)CC1	none (no result: Shiga toxin inh, LmPK inh, Giardia FBPA inh, Cycloheximide cs)
COc1ccccc1C(CNc1ccc(S(=O)(=O)N2CCCC2)cc1[N+](=O)[O-])N(C)C (configuration not stated)	none
CCCC(=O)N1CCN(c2ccc(NC(=O)c3cccs3)cc2Cl)CC1	none
O=C1c2ccccc2C(=O)N1OS(=O)(=O)c1ccc(F)cc1	LmPK inh inconclusive, Sm TGR block 0.71µM
CC(C)CNC(=S)NC(=O)c1ccc(F)cc1	Shiga toxin inh 118, Sm TGR block 32µM, Cycloheximide cs 62
O=c1c(-c2ccco2)[n+]([O-])c2ccccc2n1OCc1ccccc1[N+](=O)[O-]	Sm TGR block 16µM
CCC1Oc2ccccc2N(CC(=O)NC2CCCC2)C1=O (configuration not stated)	none
Cc1ccccc1CN1CCNC(=O)C1CC(=O)O (configuration not stated)	Sm TGR block 25µM
CC(=O)CCc1oc2ccc(NC(C)=O)cc2c1-c1ccc(C)o1	Sm TGR block 20µM
CCn1c(SCc2nc3ccccc3s2)nnc1-c1ccccc1	Shiga toxin inh 61, Cycloheximide cs 28
O=C(C=Cc1ccco1)c1ccc2ccccc2c1	none (no result: Shiga toxin inh, LmPK inh, Sm TGR block, Giardia FBPA inh, Cycloheximide cs)
O=C(NCc1ccccc1)C(=O)NCC(c1ccco1)S(=O)(=O)c1cccs1 (configuration not stated)	Sm TGR block inconclusive (no result: Shiga toxin inh, LmPK inh, Giardia FBPA inh, Cycloheximide cs)
CC1CCC2C(=O)N3C(CCC(C)[C@H]3c3ccccc3Br)C(=O)N2C1c1ccccc1Br (some centres not stated)	none (no result: Tb PYK inh, Shiga toxin inh, LmPK inh, Sm TGR block, Cycloheximide cs)

Screens deposited in PubChem by National Center for Advancing Translational Sciences (NCATS).
